# Experimental data as given in PubChem BioAssay AID1239 (SRMLSC, 2008).
# Among all 190,000 compounds or so, about 3,100 (1.6%) were called active. No stated cut-off is given here; in the data, active means fold change above about 3.3; inconclusive means no clear call, values can overlap the other calls; inactive means below that. This excerpt belongs to a sample that is enriched for actives.
# Test: NF-kB upregulation, human neuronal cells – cell-based, HTS, primary screen (AID 1239)
# Details: NF-kB reporter expression, at 12.5 µM, hits give high values
row,Structure (SMILES),fold change
1,CCn1c(/C=C/c2ccc([N+](=O)[O-])o2)nc2ccccc2c1=O,4.02 (active)
2,COC(=O)COc1ccc(C2NC(=O)NC(C)=C2C(=O)NCc2ccccc2)cc1OC (stereo not drawn),1.01 (inactive)
3,CCc1nnc(NC(=O)CCCSc2nc3ccccc3[nH]2)s1,1.01 (inactive)
4,COc1ccc(-n2c(C)cc(C(=O)CSc3nnc(-c4cccs4)o3)c2C)cc1,0.93 (inactive)
5,COCCNC(=O)C(c1ccc(O)cc1)N(C(=O)CCC(=O)Nc1nccs1)c1ccc(C)cc1 (stereo not drawn),0.99 (inactive)
6,C/C(=N\Nc1nc2ccccc2[nH]1)c1cccs1,5.42 (active)
7,CCc1nnc(NS(=O)(=O)c2ccc(NC(=S)NC(=O)c3cccs3)cc2)s1,1.46 (inactive)
8,Cc1cccc(NC(=O)Nc2ccc3c(c2)OCO3)n1,4.19 (active)
9,COCCNC(=O)/C(C#N)=C/c1nc(N(C)C)n(-c2ccc(F)cc2)c1Cl,1.11 (inactive)
10,CCSc1ccccc1C(=O)Nc1ccc2c(c1)OCO2,1.88 (inactive)
11,O=C(c1ccc2c(c1)N(Cc1ccc(F)cc1)C(=O)c1ccccc1S2(=O)=O)N1CCN(c2ccccn2)CC1,0.68 (inactive)
12,CCCCSc1nc2ccccc2[nH]1,2.06 (inactive)
13,Cc1cc(=O)n2[nH]c(-c3sccc3-n3c(C)ccc3C)cc2n1,1.08 (inactive)
14,Cc1ccnc(N2CCCC(C(=O)Nc3cc(F)ccc3C)C2)n1 (stereo not drawn),1.14 (inactive)
15,Cc1ccc(C(=O)OCc2nc(N)nc(Nc3ccccc3C)n2)cc1,0.92 (inactive)
16,O=C(/C=C/c1ccc(Cl)cc1)Nc1ccc(S(=O)(=O)Nc2ncccn2)cc1,0.93 (inactive)
17,COc1cccc(C(=O)Nc2ccc(N3CCCC3)cc2)c1,3.3 (active)
18,Cc1ccc(-c2csc(NC(=O)c3cccs3)n2)cc1,1.97 (inactive)
19,COc1ccc(N2C(=O)C(Cc3ccccc3)NC2=S)cc1 (stereo not drawn),1.19 (inactive)
20,CCOC(=O)c1sc2nc(SC)nc(-c3ccccc3)c2c1N,1.18 (inactive)
21,CC[n+]1c(C)n(-c2ccccc2)c2ccc(NC(C)=O)cc21,0.85 (inactive)
22,CC(=O)NC1C(Oc2ccc(C=O)cc2)OC(COC(C)=O)C(OC(C)=O)C1OC(C)=O (stereo not drawn),1.36 (inactive)
23,Brc1ccc(-c2nnc(-c3ccccc3)o2)o1,3.89 (active)
24,COc1cc(/C=N\Nc2ccc([N+](=O)[O-])cn2)ccc1OCC(=O)O,1.24 (inactive)
25,COc1ccc(-c2csc(NC(=O)COC(=O)c3ccc(Br)o3)n2)cc1,1.92 (inactive)
26,COC(=O)c1c(NC(=O)CCCC(=O)O)sc2c1CCCCC2,0.98 (inactive)
27,c1cnc(Nc2nc(-c3ccc4ccccc4c3)cs2)nc1,2.23 (inactive)
28,CCN(C(=O)COC(=O)c1ccc(COc2ccc3c(C)cc(=O)oc3c2)cc1)C1CCS(=O)(=O)C1 (stereo not drawn),1.19 (inactive)
